# What was measured:
# Test in all cases: DAPPL (digital affinity profiling via proximity ligation, sequencing); 10 mM Tris-HCl pH 7.5, 50 mM NaCl, 1 mM DTT, 4% glycerol, room temperature, 30 min; GST-TFs on glutathione beads, 16-mer random dsDNA library, 0.1% formaldehyde crosslink after washing; high values mean tight binding
# Details in all cases: protein: recombinant; tags: N-terminal GST; dsDNA, one strand shown
# FLI1 = biological target: T1, FLI1 (Homo sapiens, UniProt Q01543 1-452)
# T1 sequence: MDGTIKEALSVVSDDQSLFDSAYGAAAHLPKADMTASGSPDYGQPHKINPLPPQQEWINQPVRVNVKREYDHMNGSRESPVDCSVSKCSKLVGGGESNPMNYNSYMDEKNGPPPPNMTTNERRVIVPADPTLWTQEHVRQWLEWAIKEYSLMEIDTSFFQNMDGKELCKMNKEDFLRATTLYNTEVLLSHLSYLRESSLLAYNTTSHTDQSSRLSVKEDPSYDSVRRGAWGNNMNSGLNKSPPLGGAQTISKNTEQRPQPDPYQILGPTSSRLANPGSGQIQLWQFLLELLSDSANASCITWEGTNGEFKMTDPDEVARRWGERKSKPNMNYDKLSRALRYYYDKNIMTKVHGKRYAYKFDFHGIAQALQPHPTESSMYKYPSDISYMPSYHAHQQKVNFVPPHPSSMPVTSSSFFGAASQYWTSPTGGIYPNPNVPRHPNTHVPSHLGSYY
# In short: (§1)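 Sequencing on an Illumina NextSeq500 followed washing, crosslinking with 0.1% formaldehyde, proximity ligation (BsaI/T4 ligase, 1 h, 37 °C) and PCR amplification of pools that had been incubated for 30 min at room temperature with 200 nmole of a random double-stranded 16-mer DNA library in Tris/NaCl/DTT/glycerol buffer. Each pool held DNA-barcoded human transcription factors, expressed in yeast as GST fusions and captured on glutathione beads, plus a tag-only sample. Binding signal is a hexamer's read frequency for a factor divided by its frequency in the tag-only sample.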
# ELK1 = biological target: T2, ELK1 (Homo sapiens, UniProt P19419 1-428)
# T2 sequence: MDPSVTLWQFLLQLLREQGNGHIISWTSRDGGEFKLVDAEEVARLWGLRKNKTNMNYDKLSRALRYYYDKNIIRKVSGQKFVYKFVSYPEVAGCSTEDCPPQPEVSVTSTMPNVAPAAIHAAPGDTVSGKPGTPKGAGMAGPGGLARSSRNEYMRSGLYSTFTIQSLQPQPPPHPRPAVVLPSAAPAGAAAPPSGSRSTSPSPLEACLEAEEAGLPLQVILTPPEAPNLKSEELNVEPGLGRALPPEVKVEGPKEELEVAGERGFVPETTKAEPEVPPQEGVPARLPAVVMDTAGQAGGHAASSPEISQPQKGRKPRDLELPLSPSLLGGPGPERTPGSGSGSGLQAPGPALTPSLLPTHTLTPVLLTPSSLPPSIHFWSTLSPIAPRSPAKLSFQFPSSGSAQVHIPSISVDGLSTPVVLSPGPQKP
# In short: as §1
# GABPA = biological target: T3, GABPA (Homo sapiens, UniProt Q06546 1-454)
# T3 sequence: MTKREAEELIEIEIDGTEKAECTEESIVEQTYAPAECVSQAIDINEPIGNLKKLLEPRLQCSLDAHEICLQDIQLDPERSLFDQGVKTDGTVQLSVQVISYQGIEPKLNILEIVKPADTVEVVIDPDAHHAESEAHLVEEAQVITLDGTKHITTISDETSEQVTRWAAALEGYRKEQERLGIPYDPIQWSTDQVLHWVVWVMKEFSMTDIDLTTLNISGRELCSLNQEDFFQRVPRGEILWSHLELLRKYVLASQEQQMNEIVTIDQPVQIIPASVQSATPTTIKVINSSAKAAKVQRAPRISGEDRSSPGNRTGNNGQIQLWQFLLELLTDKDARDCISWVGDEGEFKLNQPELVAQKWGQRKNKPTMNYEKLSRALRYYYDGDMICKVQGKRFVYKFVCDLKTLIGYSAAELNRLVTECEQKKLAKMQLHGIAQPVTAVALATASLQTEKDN
# In short: as §1
# ERG = biological target: T4, ERG (Homo sapiens, UniProt P11308 1-479)
# T4 sequence: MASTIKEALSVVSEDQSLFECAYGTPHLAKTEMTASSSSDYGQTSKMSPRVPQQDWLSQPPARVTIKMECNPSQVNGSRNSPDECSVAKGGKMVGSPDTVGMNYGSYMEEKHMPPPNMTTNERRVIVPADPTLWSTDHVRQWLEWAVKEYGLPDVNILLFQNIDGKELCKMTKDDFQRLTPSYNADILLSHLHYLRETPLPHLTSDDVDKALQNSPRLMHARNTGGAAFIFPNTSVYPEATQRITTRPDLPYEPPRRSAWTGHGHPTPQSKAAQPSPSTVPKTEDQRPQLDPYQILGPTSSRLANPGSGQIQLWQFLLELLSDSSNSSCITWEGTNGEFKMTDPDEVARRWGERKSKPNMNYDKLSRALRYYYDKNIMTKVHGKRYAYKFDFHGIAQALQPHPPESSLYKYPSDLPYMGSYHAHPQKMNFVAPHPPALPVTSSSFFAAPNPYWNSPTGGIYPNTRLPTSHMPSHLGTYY
# In short: as §1
# ELF1 = ELF1 (Homo sapiens, UniProt P32519 1-619)
# In short: as §1
# EHF = biological target: T5, EHF (Homo sapiens, UniProt Q9NZC4 1-300)
# T5 sequence: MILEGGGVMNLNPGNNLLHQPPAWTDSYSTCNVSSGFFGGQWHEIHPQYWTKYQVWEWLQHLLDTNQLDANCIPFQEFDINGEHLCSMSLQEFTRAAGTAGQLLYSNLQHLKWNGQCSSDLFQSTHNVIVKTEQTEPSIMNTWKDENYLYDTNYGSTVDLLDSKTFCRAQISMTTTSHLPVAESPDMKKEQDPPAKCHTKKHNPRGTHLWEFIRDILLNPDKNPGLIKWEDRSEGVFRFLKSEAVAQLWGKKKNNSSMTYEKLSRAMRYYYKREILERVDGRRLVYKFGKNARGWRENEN
# In short: as §1
# SPI1 = SPI1 (Homo sapiens, UniProt P17947 1-270)
# In short: as §1
# SPIB = SPIB (Homo sapiens, UniProt Q01892 1-262)
# In short: as §1
# ELK3 = biological target: T6, ELK3 (Homo sapiens, UniProt P41970 1-407)
# T6 sequence: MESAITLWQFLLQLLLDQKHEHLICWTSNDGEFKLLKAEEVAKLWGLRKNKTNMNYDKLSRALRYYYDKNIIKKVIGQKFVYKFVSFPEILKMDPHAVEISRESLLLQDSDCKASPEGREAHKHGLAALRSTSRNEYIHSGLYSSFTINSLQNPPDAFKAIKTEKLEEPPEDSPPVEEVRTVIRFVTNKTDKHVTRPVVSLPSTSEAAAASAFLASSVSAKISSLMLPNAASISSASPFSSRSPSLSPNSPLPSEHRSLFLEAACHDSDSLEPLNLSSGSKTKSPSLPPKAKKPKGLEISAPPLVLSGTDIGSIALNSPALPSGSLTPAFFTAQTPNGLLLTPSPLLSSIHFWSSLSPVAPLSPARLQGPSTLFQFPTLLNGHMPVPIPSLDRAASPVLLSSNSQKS
# In short: as §1
# FEV = biological target: T7, FEV (Homo sapiens, UniProt Q99581 1-238)
# T7 sequence: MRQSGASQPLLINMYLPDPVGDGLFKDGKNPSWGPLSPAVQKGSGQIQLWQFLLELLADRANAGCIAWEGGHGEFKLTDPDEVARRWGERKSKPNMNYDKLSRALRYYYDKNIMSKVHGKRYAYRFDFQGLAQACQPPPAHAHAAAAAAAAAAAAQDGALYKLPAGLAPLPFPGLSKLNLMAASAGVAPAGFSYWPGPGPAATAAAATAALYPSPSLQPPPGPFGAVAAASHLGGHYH
# In short: as §1
# ETV5 = ETV5 (Homo sapiens, UniProt P41161 1-510)
# In short: as §1
# ELF4 = ELF4 (Homo sapiens, UniProt Q99607 1-663)
# In short: as §1
# ETV1 = ETV1 (Homo sapiens, UniProt P50549 1-477)
# In short: as §1
# ERF = biological target: T8, ERF (Homo sapiens, UniProt P50548 1-548)
# T8 sequence: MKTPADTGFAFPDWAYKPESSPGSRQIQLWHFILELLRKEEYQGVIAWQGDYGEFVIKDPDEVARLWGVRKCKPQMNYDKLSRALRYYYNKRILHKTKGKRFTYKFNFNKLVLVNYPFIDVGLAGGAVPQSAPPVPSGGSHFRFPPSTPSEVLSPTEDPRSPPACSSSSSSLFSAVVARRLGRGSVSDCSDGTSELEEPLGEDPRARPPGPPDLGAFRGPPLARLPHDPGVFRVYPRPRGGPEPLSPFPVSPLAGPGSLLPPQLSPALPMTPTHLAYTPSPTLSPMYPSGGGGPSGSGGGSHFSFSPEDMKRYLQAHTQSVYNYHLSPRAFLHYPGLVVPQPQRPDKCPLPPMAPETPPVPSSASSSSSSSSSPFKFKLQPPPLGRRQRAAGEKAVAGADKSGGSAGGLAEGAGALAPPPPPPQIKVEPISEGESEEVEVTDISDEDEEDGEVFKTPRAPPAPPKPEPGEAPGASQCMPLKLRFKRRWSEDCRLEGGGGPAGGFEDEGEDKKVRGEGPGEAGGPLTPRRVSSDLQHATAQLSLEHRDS
# In short: as §1
# ETV3L = biological target: T9, ETV3L (Homo sapiens, UniProt Q6ZN32 1-361)
# T9 sequence: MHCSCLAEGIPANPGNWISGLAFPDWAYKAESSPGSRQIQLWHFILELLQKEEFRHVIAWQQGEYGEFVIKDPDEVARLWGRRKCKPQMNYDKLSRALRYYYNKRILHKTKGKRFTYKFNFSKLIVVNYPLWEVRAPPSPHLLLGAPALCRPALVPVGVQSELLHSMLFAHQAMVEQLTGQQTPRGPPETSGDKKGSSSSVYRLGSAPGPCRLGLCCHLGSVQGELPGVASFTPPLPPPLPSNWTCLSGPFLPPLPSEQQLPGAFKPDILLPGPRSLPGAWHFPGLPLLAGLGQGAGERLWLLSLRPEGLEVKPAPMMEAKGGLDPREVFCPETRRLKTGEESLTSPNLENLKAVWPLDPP
# In short: as §1
# ETS2 = biological target: T10, ETS2 (Homo sapiens, UniProt P15036 1-469)
# T10 sequence: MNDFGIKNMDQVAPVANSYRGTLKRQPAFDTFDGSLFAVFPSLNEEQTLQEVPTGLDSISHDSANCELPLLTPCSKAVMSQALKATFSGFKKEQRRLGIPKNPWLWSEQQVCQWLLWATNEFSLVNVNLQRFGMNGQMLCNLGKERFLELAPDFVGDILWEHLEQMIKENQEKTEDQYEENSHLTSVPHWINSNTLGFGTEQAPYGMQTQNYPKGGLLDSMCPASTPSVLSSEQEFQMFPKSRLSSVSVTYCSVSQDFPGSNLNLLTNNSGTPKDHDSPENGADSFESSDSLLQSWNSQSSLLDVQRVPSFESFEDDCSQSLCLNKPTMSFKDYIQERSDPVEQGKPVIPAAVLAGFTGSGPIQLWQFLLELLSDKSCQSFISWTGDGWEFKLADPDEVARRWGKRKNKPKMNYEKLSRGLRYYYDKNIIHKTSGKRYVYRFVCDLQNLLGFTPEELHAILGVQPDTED
# In short: as §1
# SPDEF = biological target: T11, SPDEF (Homo sapiens, UniProt O95238 1-335)
# T11 sequence: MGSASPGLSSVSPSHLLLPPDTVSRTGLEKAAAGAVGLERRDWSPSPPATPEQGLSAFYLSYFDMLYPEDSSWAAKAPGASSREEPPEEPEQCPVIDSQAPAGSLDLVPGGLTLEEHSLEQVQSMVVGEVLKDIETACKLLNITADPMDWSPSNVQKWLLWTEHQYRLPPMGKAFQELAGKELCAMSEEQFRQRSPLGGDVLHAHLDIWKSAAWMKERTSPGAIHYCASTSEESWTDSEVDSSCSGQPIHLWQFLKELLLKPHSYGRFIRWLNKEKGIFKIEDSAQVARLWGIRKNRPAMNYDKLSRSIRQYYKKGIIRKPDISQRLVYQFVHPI
# In short: as §1
# ETV3 = biological target: T12, ETV3 (Homo sapiens, UniProt P41162-2 1-143)
# T12 sequence: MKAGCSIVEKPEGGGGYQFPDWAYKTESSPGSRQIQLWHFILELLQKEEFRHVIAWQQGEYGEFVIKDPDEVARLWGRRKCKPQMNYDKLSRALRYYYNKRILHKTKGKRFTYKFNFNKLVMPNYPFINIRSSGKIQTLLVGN
# In short: as §1
# ETV6 = ETV6 (Homo sapiens, UniProt P41212 1-452)
# In short: as §1
# ELF1, sequence (P32519 whole entry): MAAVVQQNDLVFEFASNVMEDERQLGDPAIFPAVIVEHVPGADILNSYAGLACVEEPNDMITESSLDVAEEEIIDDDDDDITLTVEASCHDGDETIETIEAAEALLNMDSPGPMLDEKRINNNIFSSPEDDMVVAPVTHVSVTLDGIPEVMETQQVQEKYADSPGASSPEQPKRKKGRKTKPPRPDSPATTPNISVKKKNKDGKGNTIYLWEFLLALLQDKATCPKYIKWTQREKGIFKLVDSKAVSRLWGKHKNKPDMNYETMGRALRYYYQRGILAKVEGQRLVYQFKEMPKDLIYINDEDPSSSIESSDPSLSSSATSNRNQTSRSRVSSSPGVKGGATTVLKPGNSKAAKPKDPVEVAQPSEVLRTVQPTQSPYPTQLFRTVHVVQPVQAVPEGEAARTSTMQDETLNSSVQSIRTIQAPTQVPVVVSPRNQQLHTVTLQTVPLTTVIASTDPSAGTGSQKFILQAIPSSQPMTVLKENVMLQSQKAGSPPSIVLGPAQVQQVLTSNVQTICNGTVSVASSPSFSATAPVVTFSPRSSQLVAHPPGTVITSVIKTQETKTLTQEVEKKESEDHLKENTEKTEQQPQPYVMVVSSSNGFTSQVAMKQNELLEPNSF
# SPIB, sequence (Q01892 whole entry): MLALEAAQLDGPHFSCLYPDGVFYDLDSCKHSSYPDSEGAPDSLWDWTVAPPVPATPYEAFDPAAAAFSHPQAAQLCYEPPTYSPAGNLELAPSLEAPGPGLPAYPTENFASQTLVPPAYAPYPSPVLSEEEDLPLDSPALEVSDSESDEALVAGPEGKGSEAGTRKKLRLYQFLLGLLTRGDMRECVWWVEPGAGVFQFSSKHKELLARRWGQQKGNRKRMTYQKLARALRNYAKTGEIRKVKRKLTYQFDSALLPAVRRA
# ETV1, sequence (P50549 whole entry): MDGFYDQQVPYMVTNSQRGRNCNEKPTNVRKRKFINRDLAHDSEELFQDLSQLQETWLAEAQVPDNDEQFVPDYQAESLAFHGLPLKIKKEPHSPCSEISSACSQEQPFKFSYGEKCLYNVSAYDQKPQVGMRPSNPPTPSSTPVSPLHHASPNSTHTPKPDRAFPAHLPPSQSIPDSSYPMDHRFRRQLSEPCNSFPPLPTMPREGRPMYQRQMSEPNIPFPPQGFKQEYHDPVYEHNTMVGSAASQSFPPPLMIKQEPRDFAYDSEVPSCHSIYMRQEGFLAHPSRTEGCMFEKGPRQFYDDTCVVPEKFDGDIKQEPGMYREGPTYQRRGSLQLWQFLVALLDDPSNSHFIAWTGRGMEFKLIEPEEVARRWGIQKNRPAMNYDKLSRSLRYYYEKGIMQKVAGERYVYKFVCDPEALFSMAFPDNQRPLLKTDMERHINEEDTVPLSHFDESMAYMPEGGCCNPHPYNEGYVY
# ETV5, sequence (P41161 whole entry): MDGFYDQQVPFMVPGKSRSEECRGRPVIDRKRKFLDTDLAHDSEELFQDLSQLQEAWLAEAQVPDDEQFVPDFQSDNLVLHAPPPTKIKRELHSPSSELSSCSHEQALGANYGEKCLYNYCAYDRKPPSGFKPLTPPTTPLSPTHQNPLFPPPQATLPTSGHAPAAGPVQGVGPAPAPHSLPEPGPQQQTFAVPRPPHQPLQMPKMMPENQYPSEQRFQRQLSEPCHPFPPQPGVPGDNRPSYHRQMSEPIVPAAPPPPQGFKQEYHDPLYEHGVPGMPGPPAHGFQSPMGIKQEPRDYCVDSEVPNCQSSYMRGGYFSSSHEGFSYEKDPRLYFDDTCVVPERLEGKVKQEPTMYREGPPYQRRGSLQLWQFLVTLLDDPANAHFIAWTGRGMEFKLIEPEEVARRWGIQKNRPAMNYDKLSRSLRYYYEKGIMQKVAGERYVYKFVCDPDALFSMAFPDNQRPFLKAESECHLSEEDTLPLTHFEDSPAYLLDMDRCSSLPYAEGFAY
# ELF4, sequence (Q99607 whole entry): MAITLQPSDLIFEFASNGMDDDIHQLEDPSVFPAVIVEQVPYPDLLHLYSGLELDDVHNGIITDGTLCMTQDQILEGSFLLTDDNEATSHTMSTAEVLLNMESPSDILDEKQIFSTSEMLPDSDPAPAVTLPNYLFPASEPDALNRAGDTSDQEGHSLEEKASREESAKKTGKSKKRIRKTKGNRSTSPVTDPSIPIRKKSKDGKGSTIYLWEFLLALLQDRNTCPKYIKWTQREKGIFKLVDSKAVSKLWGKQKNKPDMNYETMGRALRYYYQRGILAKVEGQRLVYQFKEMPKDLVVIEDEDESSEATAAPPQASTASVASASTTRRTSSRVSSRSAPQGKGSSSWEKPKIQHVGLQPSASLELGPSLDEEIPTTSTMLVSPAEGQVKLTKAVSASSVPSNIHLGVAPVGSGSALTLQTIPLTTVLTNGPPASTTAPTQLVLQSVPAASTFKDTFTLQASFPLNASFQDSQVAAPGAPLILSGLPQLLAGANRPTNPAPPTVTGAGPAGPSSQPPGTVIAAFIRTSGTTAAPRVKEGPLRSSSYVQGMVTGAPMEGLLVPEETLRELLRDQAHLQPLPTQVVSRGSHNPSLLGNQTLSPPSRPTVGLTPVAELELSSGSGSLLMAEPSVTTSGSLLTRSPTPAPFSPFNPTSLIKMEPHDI
# ETV6, sequence (P41212 whole entry): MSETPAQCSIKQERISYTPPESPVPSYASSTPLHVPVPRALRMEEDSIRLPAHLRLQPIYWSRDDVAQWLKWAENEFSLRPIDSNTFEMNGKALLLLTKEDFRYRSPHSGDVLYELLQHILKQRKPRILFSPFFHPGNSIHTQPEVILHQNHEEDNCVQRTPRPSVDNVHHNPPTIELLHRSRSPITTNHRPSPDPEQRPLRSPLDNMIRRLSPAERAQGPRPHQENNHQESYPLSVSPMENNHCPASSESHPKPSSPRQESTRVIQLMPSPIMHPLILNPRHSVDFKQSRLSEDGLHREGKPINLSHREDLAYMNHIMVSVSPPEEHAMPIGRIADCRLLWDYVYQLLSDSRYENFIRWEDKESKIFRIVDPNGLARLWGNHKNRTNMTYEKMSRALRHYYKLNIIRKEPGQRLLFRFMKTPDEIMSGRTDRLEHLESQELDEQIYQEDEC
sequence,measurement,setting,value
ACCGCA,binding signal,FLI1,"1.17 fold enrichment (6-mer frequency, TF over GST control)"
same,binding signal,ELK1,"1.14 fold enrichment (6-mer frequency, TF over GST control)"
same,binding signal,GABPA,"1.16 fold enrichment (6-mer frequency, TF over GST control)"
same,binding signal,ERG,"1.11 fold enrichment (6-mer frequency, TF over GST control)"
same,binding signal,ELF1,"1.15 fold enrichment (6-mer frequency, TF over GST control)"
same,binding signal,EHF,"1.23 fold enrichment (6-mer frequency, TF over GST control)"
same,binding signal,SPI1,"1.2 fold enrichment (6-mer frequency, TF over GST control)"
same,binding signal,SPIB,"1.16 fold enrichment (6-mer frequency, TF over GST control)"
same,binding signal,ELK3,"1.19 fold enrichment (6-mer frequency, TF over GST control)"
same,binding signal,FEV,"1.17 fold enrichment (6-mer frequency, TF over GST control)"
same,binding signal,ETV5,"1.13 fold enrichment (6-mer frequency, TF over GST control)"
same,binding signal,ELF4,"1.15 fold enrichment (6-mer frequency, TF over GST control)"
same,binding signal,ETV1,"1.17 fold enrichment (6-mer frequency, TF over GST control)"
same,binding signal,ERF,"1.11 fold enrichment (6-mer frequency, TF over GST control)"
same,binding signal,ETV3L,"1.12 fold enrichment (6-mer frequency, TF over GST control)"
same,binding signal,ETS2,"1.18 fold enrichment (6-mer frequency, TF over GST control)"
same,binding signal,SPDEF,"1.13 fold enrichment (6-mer frequency, TF over GST control)"
same,binding signal,ETV3,"1.09 fold enrichment (6-mer frequency, TF over GST control)"
same,binding signal,ETV6,"1.15 fold enrichment (6-mer frequency, TF over GST control)"

# Source: PMC7862700, “An all-to-all approach to the identification of sequence-specific readers for epigenetic DNA modifications on cytosine”
